Laboratory results: PubChem BioAssay (NCATS)
Several values for one entry are separate records, joined by “and”; a condition that tells them apart may be missing. Equal entries are not always repeated. Records with an inconclusive call do not appear. Activity calls are given as the source filed them. Unless noted, no rule for the calls is given here.

Tests used:
[1] = qHTS Assay for Identifying Gametocytocidal Compounds (AID 743244; active = well fitted curve in the direction sought with a large enough effect; an effect the other way counts as inactive or inconclusive; also: potency is read from the fitted curve at half-maximal effect;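 as to max response: % is scaled to controls: 0 for no effect and ±100 for the full control effect; actives lower the fluorescent signal which means gametocytes are killed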); details: P. falciparum 3D7 stage III-V gametocytes, alamarBlue, 72 h; max response: stronger effect = lower value
Method in brief: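 Fluorescence at Ex 525/Em 598 nm, recorded 24 h after alamarBlue addition, reports residual metabolic activity of 3D7 gametocytes (stages III–V) following 72 h compound exposure at 37 °C, 5% CO2.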

[2] = qHTS profiling for inhibitors of Plasmodium falciparum (3D7) proliferation (AID 743322);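 also: infected erythrocytes exposed to compound for 72 h before lysis; 100% = DMSO vehicle wells and 0% = 0.29 µM artemisinin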; details: P. falciparum 3D7 proliferation; at 28.7 µM (top of the series)
Method in brief: (§1)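 Parasite DNA was quantified by SYBR Green I fluorescence (ex 485, em 535 nm) after overnight lysis in saponin/Triton buffer at room temperature. Cultures at 0.3% parasitemia and 2.5% hematocrit were first exposed to compound for 72 h at 37 C; signals were normalised to artemisinin (0.29 uM) and vehicle wells.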

[3] = qHTS profiling for inhibitors of Plasmodium falciparum (DD2) proliferation (AID 743323); details: lower = more inhibition; at 28.7 µM (top of the series)
Method in brief: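 P. falciparum Dd2-infected erythrocytes (0.3% parasitemia, 2.5% hematocrit) exposed 72 h at 37 C, 5% CO2. Lysis with SYBR Green, overnight at room temperature, fluorescence 485/535 nm; normalized to 0.29 uM artemisinin and DMSO.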

[4] = qHTS profiling for inhibitors of Plasmodium falciparum (HB3) proliferation (AID 743324; active = well fitted curve in the direction sought with a large enough effect; an effect the other way counts as inactive or inconclusive;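 also: 100% = DMSO vehicle wells and 0% = artemisinin-treated control wells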); details: Plasmodium falciparum HB3 blood-stage proliferation; at 28.7 µM (top of the series)
Method in brief: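 SYBR Green fluorescence (485 ex/535 em) of lysed cultures, incubated overnight at room temperature in the dark, quantifies parasite DNA. Infected erythrocytes at 0.3% parasitemia and 2.5% hematocrit were exposed 72 h; values normalized to DMSO and 0.29 uM artemisinin controls.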

[5] = qHTS profiling of the MIPE4 collection as inhibitors of Plasmodium falciparum (DD2) proliferation (AID 743345); details: P. falciparum Dd2 in erythrocytes, SYBR Green DNA, 72 h; at 28.5 µM (top of the series) unless noted
Method in brief: as §1

[6] = qHTS profiling of the MIPE4 collection as inhibitors of Plasmodium falciparum (DD2) proliferation (Rep 2) (AID 743346); details: P. falciparum Dd2 in erythrocytes, SYBR Green DNA, 72 h; at 28.5 µM (top of the series) unless noted
Method in brief: as §1

[7] = qHTS profiling of the MIPE4 collection as inhibitors of Plasmodium falciparum (HB3) proliferation (AID 743347);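 also: plate controls were DMSO vehicle wells for no effect and artemisinin wells for full effect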; details: P. falciparum HB3 in erythrocytes, SYBR Green DNA, 72 h; at 28.5 µM (top of the series) unless noted
Method in brief: as §1

[8] = High-throughput drug toxicity screening in the BPDCN cell line Gen2.2 (AID 1224824); details: Gen2.2 BPDCN cells; at 45.8 µM (top of the series) unless noted;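 also: cells exposed to compounds for 48 h before reading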
Method in brief: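 Gen2.2, 500 cells/well, phenol red-free RPMI/10% FBS/Pen-Strep; 48 h cpd, 37 °C/5% CO2; CTG lum, 15 min RT. Norm: DMSO = 100%, bortezomib 9.2 uM final = 0%.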

[9] = qHTS assay for measurement of the activity of small molecule inhibitors on Zika virus induced Caspase-3 activity in human iPSC derived neural progenitor cells (hNPCs) (AID 1224857; active = well fitted curve in the direction sought with a large enough effect; an effect the other way counts as inactive or inconclusive; also: % of control where 0% means no effect; nearly all actives have a fitted effect of over 65% in size)
Method in brief: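 Zika virus (2 FFU/cell) infection of human iPSC-derived NPCs, 6 h, following 1 h compound preincubation. Read-out: Caspase-Glo 3/7 luminescence.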

[10] = qHTS profiling of the MIPE4 collection as inhibitors of Plasmodium falciparum (3D7) proliferation (AID 743344);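 also: scaled between DMSO vehicle wells and 0.29 µM artemisinin as full inhibition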; details: P. falciparum 3D7 in erythrocytes, SYBR Green DNA fluorescence, 72 h; at 28.5 µM (top of the series) unless noted
Method in brief: as §1

[11] = High-throughput drug toxicity screening in the BPDCN cell line Cal-1 (AID 1224825); details: Cal-1 BPDCN cell viability, qHTS; at 45.8 µM (top of the series) unless noted
Method in brief: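 CellTiter-Glo luminescence after 48 h compound exposure; percent activity scaled with DMSO as 100% and bortezomib (9.2 uM final) as 0%. Cal-1 cells seeded at 500/well in RPMI, 10% FBS, no phenol red.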

Row | SMILES | Potency [1] | remaining parasite growth % (stronger effect = lower value) [2] | activity, percent of control [3] | remaining proliferation (% of control), lower = more inhibition [4] | parasite growth remaining, % of DMSO control (lower = more inhibition) [5] | parasite growth, % of control (lower = inhibition) [6] | growth, % of control [7] | cell viability, % of control (lower = more cytotoxic) [8] | Potency [9] | max response [1] | parasite growth, % of DMSO control [10] | viability (% of control) [11] [%]
1 | CCCCc1nc2cc(C=CC(=O)NO)ccc2n1CCN(CC)CC | 3.72 µM (active) | -0.311% | -0.413% | -0.411% | 7.36% | 7.61% | 4.84% | 53.2% | inactive | – | – | –
2 | O=C(NCCCNc1nc(Nc2cccc(NC(=O)N3CCCC3)c2)ncc1I)c1cccs1 | – | 2.01% and 8.72% | 5.54% and 10.1% | 1.48% and 5.6% | 12.5% | 28.1% | 4.4% | – | inactive | -18.4% (inactive) and -12.2% (inactive) | 6.21% | 2.96
3 | COc1cc2c(cc1-c1c(C)noc1C)ncc1[nH]c(=O)n([C@H](C)c3ccccn3)c12 | – | – | – | – | 97.3% | 86.2% | 74.1% | 65.5% | inactive | – | – | –
4 | CCn1nnc2c(N3CCOCC3)nc(-c3ccc(NC(=O)Nc4ccc(C(=O)N5CCN(C)CC5)cc4)cc3)nc21 | – | – | – | – | 6.26% | 13.6% | 5.28% | 28.1% | inactive | – | 6.79% | –
5 | Cc1nc2cnc3ccc(C#Cc4cccnc4)cc3c2n1-c1ccc(C(C)(C)C#N)cc1 | – | – | 0.126% | -0.656% | 7.19% | 13.9% | 3.51% | 3.34% | – | – | – | –
6 | Cc1cccc(C=NNc2cc(N3CCOCC3)nc(OCCc3ccccn3)n2)c1 | – | 3.29% | 8.46% | 1.85% | 15.2% | 11.8% | 4.79% | 60.1% | inactive | – | 5.56% | –
7 | C#Cc1cccc(Nc2ncnc3cc(OC)c(OCCCCCCC(=O)NO)cc23)c1 | 1.71 µM (active) | – | 0.0372% | -0.395% | 6.37% | 11.2% | 3.1% | 44.2% | – | – | 5.53% | –
8 | COc1cc2ncn(-c3cc(OCc4ccccc4C(F)(F)F)c(C(N)=O)s3)c2cc1OC | – | 18.7% | 43.8% | 13% | 65% | 44.3% | 35.9% | – | inactive | 18.7% (inactive) | 41.3% | 4.46
9 | Cc1ccc2nc(NC(=O)CSc3nc4c(c(=O)n3-c3ccccc3)SCC4)sc2c1 | – | – | – | – | 82.9% | 72.4% | 42.3% | 120% | inactive | – | 29.9% | –
10 | COc1cc2c(Oc3ccc(NC(=O)C4(C(=O)Nc5ccc(F)cc5)CC4)cc3F)ccnc2cc1OCCCN1CCOCC1 | 18.7 µM (active) | – | -0.633% | -0.88% | 5.88% | 20.2% | 8.86% | 10.2% | inactive | – | 7.43% | –
11 | COc1cc2c(NC3CCN(C(C)C)CC3)nc(C3CCCCC3)nc2cc1OCCCN1CCCC1 | – | – | – | – | – | 10.3% | 4.41% | 9.63% | – | – | – | –
12 | O=C(Nc1nc2cccc(-c3ccc(CN4CCS(=O)(=O)CC4)cc3)n2n1)C1CC1 | – | – | – | – | 97.6% | 62.8% | 73.9% | 107% | inactive | – | 64.7% | –
13 | O=C(C=Cc1cccnc1)NCCCCC1CCN(C(=O)c2ccccc2)CC1 | – | 81.9% | 85.9% | 46.3% | – | 51% | 42% | 48% | inactive | 33.6% (inactive) | 50.2% | –
14 | COc1c(OCCCN2CCOCC2)ccc2c3n(c(=NC(=O)c4cnc(N)nc4)nc12)CCN3 | – | – | – | – | 12% [at 9.64 µM] | 16.8% [at 9.64 µM] | 3.45% [at 9.64 µM] | 37.7% [at 23.2 µM] | inactive | – | 7.6% [at 9.64 µM] | –
15 | COC(=O)C[C@](O)(CCCC(C)(C)O)C(=O)O[C@@H]1C(OC)=C[C@]23CCCN2CCc2cc4c(cc2[C@H]13)OCO4 | – | – | – | – | – | – | – | – | inactive | – | – | 134
16 | COc1cc2c(Oc3ccc4[nH]c(C)cc4c3F)ncnc2cc1OCCCN1CCCC1 | 18.7 µM (active) | -0.853% | 1.27% | 0.351% | 8.16% | 15.9% | 6.98% | – | inactive | – | 6.49% | 6.46
17 | Cc1cn2c(-c3cn[nH]c3)cnc2c(Nc2ccc(C(=O)N3CCNCC3)cc2F)n1 | 23.5 µM (active) | 19.1% | 12.6% | 11.9% | 11.4% | 11.4% | 3.68% | 99.1% | inactive | – | – | –
18 | CC[C@@H]1C(=O)N(C)c2cnc(Nc3ccc(C(=O)NC4CCN(C)CC4)cc3OC)nc2N1C1CCCC1 | 2.35 µM (active) | – | 0.0959% | -0.331% | 6.75% | 17.2% | 6.34% | 4.74% | – | – | 4.91% | –
19 | CNC(=O)c1nn(C)c2c1C(C)(C)Cc1cnc(Nc3ccc(N4CCN(C)CC4)cc3)nc1-2 | – | – | – | – | 11.1% | 6.77% | 3.32% | 3.63% | inactive | – | 6.38% | –
20 | Cc1cc(Nc2ncnc3ccc(-c4ccc(CNCCS(C)(=O)=O)o4)cc23)ccc1Oc1ccn2ncnc2c1 | – | – | – | – | 7.77% | 7.94% | 2.65% | 3.66% | inactive | – | – | –
21 | CC(C)Nc1cc(C(F)(F)F)cc2nc(NC(=O)c3cccnc3)nn12 | – | – | – | – | 97.3% | 92.3% | 93.5% | – | inactive | – | 78.6% | –
22 | CCC(=C(c1ccccc1)c1ccc(OCCN(C)C)cc1)c1ccccc1 | – | 17.2% | 5.96% | 8.11% | – | 31% | 69.7% | – | inactive | -26.2% (inactive) | – | –
23 | CC(=O)Nc1sc2c(c1-c1nc3ccccc3s1)CNC2 | – | – | 96.7% | 74.7% | – | 24% | 10.8% | – | inactive | 20.9% (inactive) | 20.4% | 4.86
